Reference: PubChem BioAssay (Tox21)
Records with an inconclusive call do not appear. The source made the active and inactive calls. Unless noted, calls come from the whole dose curve; as a rule, active = well fitted curve in the direction sought with a large enough effect in the repeat runs; inconclusive = weak or mixed curves; inactive = no such curve, though single readings can be large; an effect the other way counts as inactive or inconclusive.

What was measured:
[1] = qHTS assay to identify small molecule agonists of the peroxisome proliferator-activated receptor delta (PPARd) signaling pathway - cell viability counter screen (AID 743211); note: nearly all actives have a fitted effect of over 55% in size
Method in brief: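 Viability was measured as CellTiter-Glo luminescence (30 min, room temperature) in the same wells as the beta-lactamase readout. GeneBLAzer PPARd UAS-bla HEK293H cells received compound after 5 h plating and were incubated 17 h at 37 C.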

[2] = target: Peroxisome proliferator-activated receptor delta (Homo sapiens) (UniProt Q03181); assay: qHTS assay to identify small molecule agonists of the peroxisome proliferator-activated receptor delta (PPARd) signaling pathway (AID 743212; calls by dose curve)
Chain of Peroxisome proliferator-activated receptor delta (Homo sapiens) (Q03181 whole entry, looked up): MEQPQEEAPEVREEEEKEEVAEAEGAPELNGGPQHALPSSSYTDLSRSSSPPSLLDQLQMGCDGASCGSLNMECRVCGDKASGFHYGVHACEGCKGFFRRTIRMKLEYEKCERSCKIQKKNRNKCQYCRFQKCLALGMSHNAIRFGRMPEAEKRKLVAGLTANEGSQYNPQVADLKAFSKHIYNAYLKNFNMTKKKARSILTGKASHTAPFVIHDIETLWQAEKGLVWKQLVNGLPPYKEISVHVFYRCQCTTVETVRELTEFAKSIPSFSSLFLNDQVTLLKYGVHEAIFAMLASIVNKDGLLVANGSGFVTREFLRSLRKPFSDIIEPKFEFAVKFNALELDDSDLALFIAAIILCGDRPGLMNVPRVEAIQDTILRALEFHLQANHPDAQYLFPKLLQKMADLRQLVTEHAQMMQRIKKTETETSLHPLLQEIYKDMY
Method in brief: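 GeneBLAzer PPARd UAS-bla HEK293H cells (beta-lactamase reporter under UAS control), plated and rested 5 h at 37 C, then exposed to compounds in DMSO at 37 C; LiveBLAzer B/G FRET substrate added, 2 h room temperature, fluorescence read.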

[3] = qHTS assay to identify small molecule antagonists of the peroxisome proliferator-activated receptor delta (PPARd) signaling pathway - cell viability counter screen (AID 743213); note: nearly all actives have a fitted effect of over 50% in size
Method in brief: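 PPARd-bla HEK293H cells (3000/well) got compound plus 300 nM L165041 agonist for 17 h at 37 C. Viability in the same wells came from CellTiter-Glo luminescence after 30 min at room temperature.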

[4] = qHTS assay to identify small molecule agonists of the farnesoid-X-receptor (FXR) signaling pathway - cell viability counter screen (AID 743218); note: nearly all actives have a fitted effect of over 45% in size
Method in brief: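 FXR-UAS-bla HEK 293T cells exposed to compounds for 16 h at 37C. Cytotoxicity read in the same wells by CellTiter-Glo luminescence after 30 min at room temperature, following the beta-lactamase FRET read.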

[5] = qHTS assay to identify small molecule antagonists of the farnesoid-X-receptor (FXR) signaling pathway - cell viability counter screen (AID 743221; active = well fitted cell-killing curve with a large enough effect in the repeat runs, not every such curve was filed as active; note: nearly all actives have a fitted effect of over 50% in size)
Method in brief: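 Cytotoxicity counter screen run in the FXR-bla reporter wells: HEK 293T cells exposed to compound with 50 uM (final) chenodeoxycholic acid for 16 h, 37 C, then viability measured by CellTiter-Glo luminescence after 30 min, room temperature.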

[6] = target: Vitamin D3 receptor (Homo sapiens) (UniProt P11473); assay: qHTS assay to identify small molecule agonists of the vitamin D receptor (VDR) signaling pathway (AID 743222; calls by dose curve)
Chain of Vitamin D3 receptor (Homo sapiens) (P11473 whole entry, looked up): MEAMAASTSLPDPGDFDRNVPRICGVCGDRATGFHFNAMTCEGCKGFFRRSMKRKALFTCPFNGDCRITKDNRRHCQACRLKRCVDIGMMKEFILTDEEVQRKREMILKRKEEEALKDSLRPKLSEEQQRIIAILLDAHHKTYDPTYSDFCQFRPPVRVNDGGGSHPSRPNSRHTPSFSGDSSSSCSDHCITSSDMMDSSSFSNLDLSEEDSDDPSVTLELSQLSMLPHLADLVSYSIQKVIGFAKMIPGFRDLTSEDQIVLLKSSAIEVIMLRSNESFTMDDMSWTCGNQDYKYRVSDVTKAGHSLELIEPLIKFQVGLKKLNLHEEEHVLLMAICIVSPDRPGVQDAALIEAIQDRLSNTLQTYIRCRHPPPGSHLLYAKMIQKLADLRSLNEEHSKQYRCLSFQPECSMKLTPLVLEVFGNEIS
Method in brief: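 VDR-bla cells plated 4 h at 37 C, then exposed to compounds for 16 h at 37 C. Beta-lactamase reporter activity measured by fluorescence after 2 h room-temperature loading with LiveBLAzer B/G FRET substrate.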

[7] = target: Vitamin D3 receptor (Homo sapiens) (UniProt P11473); assay: qHTS assay to identify small molecule antagonists of the vitamin D receptor (VDR) signaling pathway (AID 743223; active = well fitted inhibition curve with a large enough effect in the signal ratio in the repeat runs, not every such curve was filed as active; the % refers to the signal ratio)
Method in brief: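 Antagonist mode: compound added to VDR-bla cells alongside agonist 1alpha,25-dihydroxyvitamin D3 (3 nM final), incubation 16 h at 37C. Read-out is LiveBLAzer FRET fluorescence, 2 h at room temperature.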

[8] = target: Peroxisome proliferator-activated receptor delta (Homo sapiens) (UniProt Q03181); assay: qHTS assay to identify small molecule antagonists of the peroxisome proliferator-activated receptor delta (PPARd) signaling pathway (AID 743215; active = well fitted inhibition curve with a large enough effect in the signal ratio in the repeat runs, not every such curve was filed as active; the % refers to the signal ratio;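 note: cells stimulated with agonist L165041 at 300 nM final during compound exposure; series mostly up to about 62 µM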)
Method in brief: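 PPARd-bla HEK293H cells (UAS-bla reporter) preincubated 5 h, then given compound plus 300 nM final L165041 agonist for 17 h at 37 C. Beta-lactamase activity read by LiveBLAzer B/G FRET substrate fluorescence after 2 h at room temperature.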

[9] = target: Bile acid receptor (Homo sapiens) (UniProt Q96RI1); assay: qHTS assay to identify small molecule antagonists of the farnesoid-X-receptor (FXR) signaling pathway (AID 743217; active = well fitted inhibition curve with a large enough effect in the signal ratio in the repeat runs, not every such curve was filed as active; the % refers to the signal ratio)
Chain of Bile acid receptor (Homo sapiens) (Q96RI1 whole entry, looked up): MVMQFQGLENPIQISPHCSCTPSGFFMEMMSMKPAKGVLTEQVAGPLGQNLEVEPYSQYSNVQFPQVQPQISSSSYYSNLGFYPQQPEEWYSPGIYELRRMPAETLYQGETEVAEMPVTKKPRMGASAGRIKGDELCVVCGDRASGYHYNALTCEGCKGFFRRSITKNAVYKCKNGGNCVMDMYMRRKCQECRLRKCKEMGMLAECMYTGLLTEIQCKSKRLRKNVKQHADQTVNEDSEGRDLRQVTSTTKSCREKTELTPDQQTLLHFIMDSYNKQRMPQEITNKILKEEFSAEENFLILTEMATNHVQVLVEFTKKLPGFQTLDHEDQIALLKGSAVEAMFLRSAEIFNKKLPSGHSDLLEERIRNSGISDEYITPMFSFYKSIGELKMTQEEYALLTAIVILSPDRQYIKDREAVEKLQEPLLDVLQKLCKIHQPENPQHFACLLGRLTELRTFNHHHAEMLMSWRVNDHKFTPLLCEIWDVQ
Method in brief: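 FXR-UAS-bla HEK 293T cells (beta-lactamase reporter) given compound plus chenodeoxycholic acid (50 uM final), 16 h at 37C. LiveBLAzer B/G FRET substrate added for 2 h at room temperature; fluorescence read.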

[10] = target: Bile acid receptor (Homo sapiens) (UniProt Q96RI1); assay: qHTS assay to identify small molecule agonists of the farnesoid-X-receptor (FXR) signaling pathway (AID 743220; active = well fitted activation curve with a large enough effect in the signal ratio in the repeat runs, not every such curve was filed as active; the % refers to the signal ratio)
Method in brief: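 Beta-lactamase reporter under UAS control in GeneBLAzer FXR HEK 293T cells (5000/well) measured with LiveBLAzer FRET substrate after 2 h at room temperature. Compound exposure lasted 16 h at 37C.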

Measured: Potency

N#Cc1ccc(C2CCCc3cncn32)cc1 (stereo not drawn)
not listed: [8] | [9] | [10]
inactive: all other assays above

c1cnc(N2CCN(Cc3ccc4c(c3)OCO4)CC2)nc1
inactive: [1] | [2] | [3] | [8] | [6] | [7]

O=C1NC(=O)[C@@]2(CCOc3ccc(F)cc32)N1
not listed: [8] | [9] | [10]
inactive: all other assays above

O=c1[nH]c(=O)n([C@H]2C[C@H](O)[C@@H](CO)O2)cc1I
not listed: [5] | [9] | [10]
inactive: all other assays above

NC(=O)Nc1ccccc1
inactive: [1] | [2] | [3] | [4] | [5] | [6]

CC(C)(C)c1nnc(NS(=O)(=O)c2ccccc2)s1
not listed: [5] | [9] | [10]
inactive: all other assays above

CCn1ccnc1CC1COc2ccccc2O1 (stereo not drawn)
not listed: [3] | [6] | [7]
inactive: all other assays above

C1CN(CCOCCN2CCOCC2)CCO1
not listed: [8] | [9] | [10]
inactive: all other assays above

C=C1CC[C@H]2C[C@@H]1C2(C)C
not listed: [8] | [9] | [10]
inactive: all other assays above

CN1N=C(C(N)=O)CCC1=O
inactive: [1] | [2] | [3] | [4] | [5] | [6]

CCC=O
not listed: [8] | [9] | [10]
inactive: all other assays above

O=Cc1cccc([N+](=O)[O-])c1
not listed: [5] | [9] | [10]
inactive: all other assays above

CC(C)OC(=O)c1ccccc1
inactive: [1] | [2] | [3] | [4] | [6]

CC/C=C\CC/C=C/CO
inactive: [1] | [2] | [3] | [4]

C/C=C(\C)C#N
not listed: [8] | [9] | [10]
inactive: all other assays above

CCO[Si](CCC1CCC2OC2C1)(OCC)OCC (stereo not drawn)
not listed: [3]
inactive: all other assays above

CCCC(=O)O[C@]1(C(=O)CO)CC[C@H]2[C@@H]3CCC4=CC(=O)CC[C@]4(C)[C@H]3[C@@H](O)C[C@@]21C
inactive: [1] | [2] | [8] | [4] | [5] | [6]

OCCCC1CCCCC1
inactive: [1] | [2] | [8] | [4] | [5]

O=S(O)CO
not listed: [3] | [5] | [7]
inactive: all other assays above

Nc1nc2c(ncn2COC(CO)CO)c(=O)[nH]1
not listed: [3] | [9] | [10]
inactive: all other assays above

COc1cc(C(=O)N2CCCCCCC2)cc(OC)c1OC
not listed: [3] | [7]
inactive: all other assays above

Cc1ccc(C#N)cc1
not listed: [3] | [7]
inactive: all other assays above

CCSC(=O)N(CC(C)C)CC(C)C
not listed: [3] | [9] | [10]
inactive: all other assays above

COCCc1ccc(OCC(O)CNC(C)C)cc1 (stereo not drawn)
not listed: [3]
inactive: all other assays above

CCC(C)C1CCCCC1=O (stereo not drawn)
inactive: [1] | [2] | [8] | [4] | [5] | [6]

C=C[Si](OC(=C)C)(OC(=C)C)OC(=C)C
not listed: [3]
inactive: all other assays above

N=C(N)c1ccc(OCCCOc2ccc(C(=N)N)cc2)cc1
not listed: [3] | [9] | [10]
inactive: all other assays above

CC(C(=O)O)c1ccc(CC2CCCC2=O)cc1 (stereo not drawn)
not listed: [3] | [9]
inactive: all other assays above

CN1CCC(=C2c3ccccc3CC(=O)c3sccc32)CC1
not listed: [3]
inactive: all other assays above

CC(NC(CCc1ccccc1)C(=O)O)C(=O)N1C(=O)N(C)CC1C(=O)O (stereo not drawn)
not listed: [3] | [4] | [5]
inactive: all other assays above

CCC(=O)OC(C)c1ccccc1 (stereo not drawn)
not listed: [3] | [7]
inactive: all other assays above

CCn1nc(C(=O)O)c(=O)c2cc3c(cc21)OCO3
inactive: [1] | [2] | [8] | [4] | [5] | [6]
